Reference: PubChem BioAssay (NCI)
This is part of a sample that, as a whole, favours compounds with a hit. Of some 79,000 tested, about 15% had one in any assay. Cut-off read from the data, not from the text of the source: active = growth inhibition above about 70%; inactive = the rest.

What was measured:
[1] = NCI Yeast Anticancer Drug Screen. Data for the rad50 strain (AID 155);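 note: 0% = growth of vehicle-only cultures of the same strain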; details: S. cerevisiae rad50 strain growth inhibition; at 50.0 µM; active compounds read high
Procedure, shortened: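 A DNA repair-deficient yeast mutant serves as the test organism; compound-induced growth inhibition is calculated against vehicle-treated cells.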

[2] = NCI Yeast Anticancer Drug Screen. Data for the mec2-1 strain (AID 157); details: S. cerevisiae mec2-1 strain, at 50.0 µM, active compounds read high
Procedure, shortened: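 Each compound was tested on mec2-1 yeast, a strain altered in DNA damage repair or cell cycle control. Growth inhibition is reported relative to vehicle.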

[3] = NCI Yeast Anticancer Drug Screen. Data for the sgs1 mgt1 strain (AID 161);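 note: 0% = growth of cultures given vehicle only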; details: S. cerevisiae sgs1 mgt1 strain, at 50.0 µM, active compounds read high
Procedure, shortened: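 Read-out: growth inhibition vs vehicle controls. Cells: mutant yeast strain deficient in DNA damage repair.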

[4] = NCI Yeast Anticancer Drug Screen. Data for the cln2 rad14 strain (AID 165);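 note: 0% = growth equal to vehicle treated cultures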; details: S. cerevisiae cln2 rad14 strain, at 50.0 µM, active compounds read high
Procedure, shortened: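 Test compounds were added to cln2 rad14 yeast cultures; inhibition of growth was then determined by comparison with vehicle treatment.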

[5] = NCI Yeast Anticancer Drug Screen. Data for the bub3 strain (AID 167); details: S. cerevisiae bub3 mutant strain, at 50.0 µM, active compounds read high
Procedure, shortened: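 Inhibition values come from growth of compound-treated mutant yeast normalised to vehicle-treated controls.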

[6] = NCI Yeast Anticancer Drug Screen. Data for the mlh1 rad18 strain (AID 175); details: S. cerevisiae mlh1 rad18 strain growth inhibition; at 50.0 µM; active compounds read high
Procedure, shortened: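 Inhibition values reflect reduced growth of mutant yeast versus vehicle-treated controls following compound exposure; the mutations affect DNA damage repair.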

Measured: growth inhibition

Cc1ccc(I)c(C)c1
inactive: [1] -40% | [2] -10% | [3] -39.4% | [4] -3.6% | [5] -1.15% | [6] -7.3%

Cc1cccc[n+]1C1CCc2ccccc2C1=O (stereo unspecified)
inactive: [1] 1.5% | [2] 10.7% | [3] 17.4% | [4] -23.1% | [5] -21.3% | [6] 4%

NNc1ncnc2ccc(Cl)cc12
inactive: [1] 1.05% | [2] -9.15% | [3] 11.4% | [4] 1.05% | [5] 5.8% | [6] 6.5%

CC1(C)CC2C(C1=O)C1(C)CCCC2(C)C1=O (stereo unspecified)
inactive: [1] -11.8% | [2] -7.1% | [3] -26.6% | [4] -14.8% | [5] 3% | [6] -46.5%

COc1ccc(C2=CSC3=NC(C)(C)CC(C)=NN23)cc1
inactive: [1] -16.8% | [2] -8.2% | [3] 7.35% | [4] 29.2% | [5] 9.25% | [6] -1.75%

COc1ccc2occc2c1
inactive: [1] 0% | [2] -1.55% | [3] -17.7% | [4] 2.7% | [5] -0.75% | [6] 10.1%

CC(=O)OC/C(=C/C#N)C1CCC2C3CCC4CC(OC(C)=O)CCC4(C)C3CCC12C (stereo unspecified)
inactive: [1] 47% | [2] 30.7% | [3] 45.5% | [4] 40% | [5] 21.5% | [6] 57.5%

CC(=O)NNc1nc(C)c(C(=O)/C=C/C=C/c2ccccc2)s1
inactive: [1] -3.8% | [2] 39% | [3] 10.7% | [4] 10.3% | [5] 13.1% | [6] -21.8%

CC(C)C(=O)CC1(O)C(=O)Nc2ccc([N+](=O)[O-])cc21 (stereo unspecified)
inactive: [1] -9.95% | [2] -0.2% | [3] -7.75% | [4] -34.9% | [5] 4.15% | [6] 2.5%

C[C@H]1C[C@H]2[C@@H]3CC[C@@]4(OCC4=O)[C@@]3(C)C[C@H](O)[C@]2(F)[C@@]2(C)C=CC(=O)C=C12
inactive: [1] -16.6% | [2] -24.4% | [3] 1.6% | [4] -34.9% | [5] 17.4% | [6] 0.35%

CCc1ccc2c(c1)/C(=N\NC(N)=O)CCC2
inactive: [1] -11.2% | [2] 13.5% | [3] -12.8% | [4] -7.6% | [5] 9.8% | [6] -9.5%

COc1cc(C(=O)Nc2cccc(Cl)c2Cl)cc(OC)c1OC
inactive: [1] -7.45% | [2] -13.6% | [3] 12% | [4] 21.2% | [5] 18% | [6] 10.9%

CCC1(CC)C(=O)OC(=O)C1(CC)CC
inactive: [1] -6.05% | [2] 6.7% | [3] 2.8% | [4] -8.2% | [5] -10.9% | [6] -10.4%

Cc1cc(C)cc([N+](=O)[O-])c1
inactive: [1] 8.5% | [2] -19% | [3] 1.3% | [4] 20.1% | [5] 4.65% | [6] -26.3%

O=C(O)c1oc(C(=O)O)c(C(=O)O)c1C(=O)O
inactive: [1] -15% | [2] -38.1% | [3] -18.6% | [4] -28.6% | [5] -32.1% | [6] 7.6%

O=C(Nc1c(O)[nH][nH]c1=O)c1ccccc1
inactive: [1] 0.45% | [2] -0.05% | [3] -9.7% | [4] -36% | [5] -15.7% | [6] -0.1%

O=C(Nc1ccc(Cl)cc1)c1ccc(Cl)c(Cl)c1
inactive: [1] -1.6% | [2] 14.8% | [3] 7.1% | [4] -8.6% | [5] 11.8% | [6] -9.6%

O=C1OC2C3c4ccccc4C(c4c3ccc3ccccc43)C2O1 (stereo unspecified)
inactive: [1] 10.1% | [2] 10.9% | [3] 19.8% | [4] 19.7% | [5] 24.1% | [6] 29.2%

O=C(NNC1=NCCN1)c1ccco1
inactive: [1] -7.5% | [2] -21.1% | [3] -9.8% | [4] -32.4% | [5] -2.3% | [6] -2.25%

CN(C)Cc1c(CC(O)(c2ccccc2)c2ccccc2)ccc2ccccc12
inactive: [1] 10.8% | [2] -4.75% | [3] -12.2% | [4] -0.55% | [5] -1.2% | [6] 5.6%

Cc1cc2[nH]c3ccccc3n2c(=O)c1N=Nc1ccccc1
inactive: [1] 3.1% | [2] 4.65% | [3] 9.75% | [4] -14.3% | [5] 7.05% | [6] 15.8%
